Measurements taken from PubChem BioAssay AID2330 (Broad Institute, 2010).
The campaign covered roughly 37,000 compounds. About 2,800 (7.6%) were called active. Inconclusive results (about 1%) are left out. The list comes from a sample in which actives are over-represented; it also holds similar structures and randomly drawn compounds. A number with no mark means an inactive call. Rule as the data show it: active = inhibition above about 80%; inconclusive = no clear call, values can overlap the other calls; inactive = below that.

Experiment: NOMO-1 AML cell viability reduction, primary screen, STK33 inhibitor project, CellTiter-Glo luminescence (AID 2330)
Conditions: NOMO-1 AML viability, 72 h, hits give high values, concentration not given here

Row | SMILES | inhibition
1 | C[C@H](CO)N1C[C@H](C)[C@H](CN(C)S(C)(=O)=O)Oc2c(NC(=O)c3ccc(-c4nccs4)cc3)cccc2C1=O | 1.84%
2 | O=S(=O)(c1ccc(Cl)cc1)c1nc(-c2ccccc2F)oc1NCCN1CCOCC1 | 16.2%
3 | Cc1noc(C)c1NC(=O)Nc1ccc2c(c1)CC(=O)N([C@@H](C)CO)C[C@H](C)[C@@H](CN(C)CC1CCCCC1)O2 | 46.5%
4 | S=C(NCC1CC1)Nc1ccc(Cl)cc1 | 34.8%
5 | C[C@@H]1CN([C@@H](C)CO)C(=O)c2cccc(NC(=O)c3ccc(-c4nccs4)cc3)c2O[C@H]1CN(C)C(=O)Nc1ccccc1 | -9.67%
6 | Cc1nc2ccccc2n1CC(O)COc1ccc(C2C=CCC2)cc1 (stereo unspecified) | 85% (active)
7 | C[C@@H]1CN([C@H](C)CO)C(=O)Cc2cc(NC(=O)Nc3cccc4ccccc34)ccc2O[C@@H]1CN(C)Cc1ccc(C(F)(F)F)cc1 | 105% (active)
8 | COC(=O)c1cc(OC)c(OC)cc1NC(=O)COc1ccccc1Cl | -12.9%
9 | O=C1NC(Cc2c[nH]c3ccccc23)C(=O)N2CCCC12 (stereo unspecified) | 14.5%
10 | COc1ccc(S(=O)(=O)Nc2ccc3c(c2)CC(=O)N([C@H](C)CO)C[C@H](C)[C@H](CN(C)Cc2ccc(C(F)(F)F)cc2)O3)cc1 | 125% (active)
11 | C[C@H]1CN([C@@H](C)CO)C(=O)c2cc(NC(=O)Cc3cn(C)c4ccccc34)ccc2O[C@@H]1CN(C)Cc1ccc(Cl)c(Cl)c1 | 87.6% (active)
12 | COc1ccc(CCn2c(C)nc(=O)c(-c3ccccc3)c2C)cc1OC | 2.96%
13 | C[C@H]1CN([C@@H](C)CO)C(=O)Cc2cc(NC(=O)Nc3ccc(C(F)(F)F)cc3)ccc2O[C@@H]1CN(C)S(=O)(=O)c1ccc(Cl)cc1 | 105% (active)
14 | COc1ccc(-c2nnc(SCC(=O)Nc3cccc(SC)c3)n2C)cc1 | -20%
15 | C[C@H]1CN([C@@H](C)CO)C(=O)Cc2cc(NC(=O)NC3CCCCC3)ccc2O[C@@H]1CN(C)Cc1ccc(Oc2ccccc2)cc1 | 94.9% (active)
16 | C[C@@H]1CN([C@H](C)CO)C(=O)c2cccc(NS(=O)(=O)c3cn(C)cn3)c2O[C@H]1CN(C)Cc1ccc(C(=O)O)cc1 | -16.7%
17 | CC(C)(C)c1ccc(OCC(=O)NCc2ccccn2)c(Br)c1 | 43.9%
18 | CC(C)(C)c1ccc(-c2[nH]nc(NC(=O)c3ccccc3Cl)c2Br)cc1 | 123% (active)
19 | CC(=O)Nc1ccc(NC(=O)COc2ccccc2C(=O)Nc2cccc(Cl)c2Cl)cc1 | -3.66%
20 | Cc1ccc(S(=O)(=O)N(C)C[C@H]2OCCCC[C@@H](C)Oc3ccc(NS(C)(=O)=O)cc3C(=O)N([C@H](C)CO)C[C@@H]2C)cc1 | 20.5%
21 | Cc1cc(=O)oc2cc(OC(C)C(=O)Nc3ccc(Cl)c(C(F)(F)F)c3)ccc12 (stereo unspecified) | 4.93%

Row | SMILES | inhibition
22 | C[C@H]1CN([C@@H](C)CO)C(=O)Cc2cc(NS(=O)(=O)c3ccc(Cl)cc3)ccc2O[C@@H]1CN(C)S(=O)(=O)c1ccccc1 | 48.5%
23 | COc1ccc(CN(C)C[C@H]2Oc3c(NC(=O)Nc4ccccc4)cccc3C(=O)N([C@@H](C)CO)C[C@@H]2C)cc1 | 56.6%
24 | N#Cc1c(SCC(=O)Nc2ccccc2)ncc2cc3ccccc3nc12 | 110% (active)
25 | C[C@@H]1CN([C@H](C)CO)C(=O)c2cccc(NC(=O)Nc3cccc4ccccc34)c2O[C@@H]1CN(C)C(=O)Nc1cccc2ccccc12 | 10.3%
26 | C[C@@H]1CCCCO[C@H](CN(C)S(=O)(=O)c2ccccc2)[C@@H](C)CN([C@H](C)CO)C(=O)c2cc(NC(=O)Nc3ccc(F)cc3)ccc2O1 | 33.7%
27 | C[C@H]1CN([C@@H](C)CO)C(=O)c2cccc(NC(=O)c3ccc(-c4nccs4)cc3)c2O[C@H]1CN(C)Cc1ccc(C(=O)O)cc1 | 23.4%
28 | COc1ccc(-c2cc(C(F)(F)F)n3nc(C(=O)NCCCN4CCOCC4)cc3n2)cc1OC | 2.66%
29 | C[C@@H]1CN([C@@H](C)CO)C(=O)c2cccc(NC(=O)c3ccncc3)c2O[C@@H]1CN(C)CC1CC1 | 4.97%
30 | O=C(CSc1nccc(=O)[nH]1)Nc1ccc([N+](=O)[O-])cc1 | 11.7%
31 | CCC/C=C/C=C/C1CC(O)C(O)C1C(=O)O (stereo unspecified) | 4.09%
32 | CCOC(=O)c1cnc2cc(C(F)(F)F)ccc2c1N1CCCCCC1 | 13.2%
33 | CC(=O)c1cccc(NC(=O)C(C)N(c2ccc(C)cc2)S(C)(=O)=O)c1 (stereo unspecified) | 14.6%
34 | O=C(CSc1nnc(-c2ccncc2)n1-c1ccccc1)Nc1ccc(Cl)c(Cl)c1 | 33.8%
35 | COC(=O)C(C)N(C(=O)c1ccccc1[N+](=O)[O-])c1c(C)cccc1C (stereo unspecified) | 3.25%
36 | C[C@H]1CN([C@@H](C)CO)C(=O)Cc2cc(NC(=O)Nc3ccccc3)ccc2O[C@H]1CN(C)Cc1ccncc1 | 19.2%
37 | COc1ccc(CNC(=O)c2c(C)oc3c2cc(OC(C)=O)c2ccccc23)cc1 | 43%
38 | Cc1noc(C)c1S(=O)(=O)Nc1cccc2c1O[C@H](CN(C)Cc1ccc(C(F)(F)F)cc1)[C@H](C)CN([C@@H](C)CO)C2=O | 11.5%
39 | C[C@H](CO)N1C[C@H](C)[C@H](CN(C)S(=O)(=O)c2cccs2)Oc2ccc(NS(=O)(=O)c3ccc(Cl)cc3)cc2CC1=O | 12.4%
40 | C[C@@H]1CN([C@H](C)CO)C(=O)Cc2cc(NC(=O)c3ccncc3)ccc2O[C@H]1CN(C)Cc1ccc(-c2ccccc2)cc1 | 111% (active)
41 | C[C@@H]1CN([C@H](C)CO)C(=O)c2cc(NC(=O)C3CC3)ccc2O[C@@H]1CN(C)C | -2.07%
42 | COc1ccc(NC(=O)Nc2ccc3c(c2)CC(=O)N([C@H](C)CO)C[C@H](C)[C@H](CN(C)S(=O)(=O)c2ccccc2)O3)cc1 | 57.6%

Row | SMILES | inhibition
43 | C[C@@H]1CN([C@H](C)CO)C(=O)c2cccc(NC(=O)c3nc4ccccc4s3)c2O[C@H]1CN(C)S(=O)(=O)c1ccc(Cl)cc1 | 61.5%
44 | Cc1ccc(S(=O)(=O)NCC(=O)N2CCN(c3ccccn3)CC2)cc1 | -2.49%
45 | C[C@@H]1CN([C@@H](C)CO)C(=O)c2cc(NC(=O)c3ccncc3)ccc2O[C@@H]1CN(C)Cc1ccncc1 | -12.5%
46 | COc1ccc(NC(=O)Nc2ccc3c(c2)C(=O)N([C@H](C)CO)C[C@H](C)[C@H](CN(C)C(=O)Nc2c(C)noc2C)OCCCC[C@@H](C)O3)cc1 | -10.5%
47 | O=C(CSc1nc2sc3c(c2c(=O)[nH]1)CCC3)Nc1ccccc1C(F)(F)F | 26%
48 | O=C(O)C1CC=CCC1C(=O)Nc1ccc(C(=O)N2CCCCC2)c(Cl)c1 (stereo unspecified) | 2.77%
49 | Cc1cc(C(=O)Nc2cccc3c2O[C@@H](CN(C)Cc2ccc(C(=O)O)cc2)[C@H](C)CN([C@@H](C)CO)C3=O)n(C)n1 | 0.233%
50 | COc1ccc(CN(C)C[C@H]2Oc3c(NC(=O)c4cnccn4)cccc3C(=O)N([C@H](C)CO)C[C@@H]2C)cc1 | 5.98%
51 | Cc1noc(C)c1S(=O)(=O)Nc1ccc2c(c1)CC(=O)N([C@H](C)CO)C[C@H](C)[C@H](CN(C)S(=O)(=O)c1cn(C)cn1)O2 | -3.68%
52 | CCCc1nc2c(C)cc(-c3nc4ccccc4n3C)cc2n1Cc1ccc(-c2ccccc2C(=O)O)cc1 | 0.908%
53 | C[C@@H]1CN([C@H](C)CO)C(=O)Cc2cc(NC(=O)Nc3ccccc3)ccc2O[C@H]1CN(C)Cc1ccc(Cl)c(Cl)c1 | 30.1%
54 | C[C@@H]1CN([C@@H](C)CO)C(=O)c2cccc(NC(=O)c3ccncc3)c2O[C@H]1CN(C)S(=O)(=O)c1ccc(F)cc1 | 19.5%
55 | C[C@H](CO)N1C[C@H](C)[C@H](CN(C)C)Oc2ccc(NC(=O)Nc3ccc(F)cc3)cc2CC1=O | -3.06%
56 | CC[N+]1=C(C)C(C)(C)c2cc(-c3ccccc3)ccc21 | 123% (active)
57 | C[C@H](CO)N1C[C@H](C)[C@H](CN(C)S(=O)(=O)c2ccccc2)Oc2c(NC(=O)CCCCCC(=O)Nc3ccccc3N)cccc2C1=O | 68.1%
58 | Cc1noc(C)c1NC(=O)Nc1ccc2c(c1)C(=O)N([C@@H](C)CO)C[C@H](C)[C@H](CN(C)Cc1ccc(-c3ccccc3)cc1)O2 | 28.6%
59 | C[C@@H]1CN([C@@H](C)CO)C(=O)c2cc(NC(=O)Cc3ccccc3)ccc2O[C@@H]1CN(C)Cc1ccc(Oc2ccccc2)cc1 | 112% (active)
60 | CC(C)NC(=O)Nc1ccc2c(c1)C(=O)N([C@@H](C)CO)C[C@@H](C)[C@H](CN(C)Cc1ccc(Cl)c(Cl)c1)O2 | 44.5%
61 | Cc1ccc(S(=O)(=O)Nc2ccc3c(c2)C(=O)N([C@@H](C)CO)C[C@H](C)[C@H](CN(C)C(=O)Nc2ccc(C(F)(F)F)cc2)O3)cc1 | 4.18%
